We go through 39 compounds from PubChem BioAssay (NCATS).

SMILES strings stand for the structures. Where “and” joins values, the source holds several entries; their conditions need not be identical. Identical values can stand only once. Inconclusive results are not listed. Calls of active or inactive are those of the source. Unless noted, calls come from the whole dose curve.

Chain of Androgen receptor (Homo sapiens) (P10275 whole entry, looked up): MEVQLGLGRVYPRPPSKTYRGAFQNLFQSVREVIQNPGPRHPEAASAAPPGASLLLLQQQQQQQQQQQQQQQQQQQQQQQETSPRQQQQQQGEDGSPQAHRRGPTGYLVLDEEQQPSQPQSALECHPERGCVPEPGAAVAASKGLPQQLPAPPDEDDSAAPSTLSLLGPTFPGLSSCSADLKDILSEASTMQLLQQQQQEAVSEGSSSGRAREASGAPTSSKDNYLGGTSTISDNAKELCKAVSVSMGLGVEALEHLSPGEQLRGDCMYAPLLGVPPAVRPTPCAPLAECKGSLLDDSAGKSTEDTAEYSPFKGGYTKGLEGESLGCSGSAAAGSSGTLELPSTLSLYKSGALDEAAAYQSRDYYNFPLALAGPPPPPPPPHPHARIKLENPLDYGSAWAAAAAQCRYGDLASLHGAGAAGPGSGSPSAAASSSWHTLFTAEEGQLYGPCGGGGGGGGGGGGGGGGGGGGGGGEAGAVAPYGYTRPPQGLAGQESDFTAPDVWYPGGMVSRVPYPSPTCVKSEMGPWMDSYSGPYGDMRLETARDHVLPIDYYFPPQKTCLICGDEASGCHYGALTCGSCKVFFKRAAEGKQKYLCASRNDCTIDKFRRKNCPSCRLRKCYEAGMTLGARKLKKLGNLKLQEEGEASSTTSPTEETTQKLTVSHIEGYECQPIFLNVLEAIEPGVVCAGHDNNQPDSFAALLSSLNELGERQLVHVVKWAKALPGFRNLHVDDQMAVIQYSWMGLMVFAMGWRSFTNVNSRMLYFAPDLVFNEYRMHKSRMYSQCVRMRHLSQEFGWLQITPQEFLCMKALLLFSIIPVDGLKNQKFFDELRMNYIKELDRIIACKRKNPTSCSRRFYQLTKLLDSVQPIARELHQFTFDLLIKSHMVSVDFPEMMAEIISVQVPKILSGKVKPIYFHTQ
Chain of Bile acid receptor (Homo sapiens) (Q96RI1 whole entry, looked up): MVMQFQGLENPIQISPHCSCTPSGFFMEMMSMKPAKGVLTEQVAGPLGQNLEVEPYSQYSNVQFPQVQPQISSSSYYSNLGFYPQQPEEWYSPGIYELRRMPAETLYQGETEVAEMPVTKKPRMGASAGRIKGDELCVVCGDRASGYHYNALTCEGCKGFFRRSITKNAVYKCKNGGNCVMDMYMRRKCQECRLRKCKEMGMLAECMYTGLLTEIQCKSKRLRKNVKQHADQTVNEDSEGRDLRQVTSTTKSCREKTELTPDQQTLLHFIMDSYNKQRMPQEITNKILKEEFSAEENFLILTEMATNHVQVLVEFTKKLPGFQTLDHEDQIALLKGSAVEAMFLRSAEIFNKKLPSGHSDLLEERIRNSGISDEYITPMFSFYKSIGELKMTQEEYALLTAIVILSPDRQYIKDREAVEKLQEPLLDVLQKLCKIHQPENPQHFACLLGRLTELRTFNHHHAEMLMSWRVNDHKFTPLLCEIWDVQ

The target of one assay is Androgen receptor (Homo sapiens) (UniProt P10275). In words: qHTS assay for small molecule agonists of androgen receptor signaling (AID 588515; active = well fitted curve in the direction sought with a large enough effect in the signal ratio, with a control signal flat; the % refers to the signal ratio; note: % is set by controls: 0 for no effect and ±100 for the full control effect). As to conditions: AR-UAS-bla HEK293, beta-lactamase ratio, agonist 16 h; stronger effect = higher value. The method, boiled down:
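Stimulation of an AR-responsive β-lactamase reporter in GripTite HEK293 cells was measured after 16 h compound exposure at 37 °C, via CCF4 fluorescence after 2 h RT. EC50 from Hill fits, normalized to R1881 at 30 nM.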
As to `C=C1C(CCl)(CCl)C2(Cl)C(Cl)C(Cl)C1(Cl)C2(Cl)Cl` (centres undefined), the activation was -14.5% (inactive).
The same measure, in the same setting: next, `CC(C)[C@@H]1CC[C@@H](C)C[C@H]1O`: 9.8% (inactive); `CCCCCCCCCCCCCCCCCC(=O)OC[C@@H](O)[C@H]1OC[C@H](O)[C@H]1O`: 14.2% (inactive).

In a further assay the target is Bile acid receptor (Homo sapiens) (UniProt Q96RI1). In words: qHTS assay for small molecule antagonists of farnesoid X receptor signaling (AID 588526). Note: % is set by controls: 0 for no effect and ±100 for the full control effect. The conditions noted are these: HEK293T FXR-UAS-bla, beta-lactamase ratio, antagonist mode; series mostly up to 76.7 µM; activity change, negative = inhibition: at the top concentration. The method, boiled down:
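Antagonist mode: titrated compounds tested against chenodeoxycholic acid stimulation (normalized to 50 uM CDCA and DMSO) in GeneBLAzer HEK293T cells for 16 h. Beta-lactamase read by CCF4 fluorescence; IC50 from Hill fits.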
For the compound `OCl`, the “activity change, negative = inhibition” value is -3.45% (inactive).
The same measure, in the same setting: then `C[Si](C)(C)O[Si](C)(C)C`, with -12.4% (inactive).
For the compound `CC1=CC(=O)NS(=O)(=O)O1`, the result was inactive.
For `CN(CCO)CC(O)Cn1cnc2c1c(=O)n(C)c(=O)n2C` (centres undefined) (tested in a mixture with another compound), the “activity change, negative = inhibition” value is 7.11% (inactive).
For `CC/C=C\C/C=C\C/C=C\CCCCCCCC(=O)O`, the “activity change, negative = inhibition” value was -11.4% (inactive).
Same read-out and setting: then `C=CC(C)(O)CC/C=C(\C)CCC=C(C)C` (centres undefined), with -11.4% (inactive).
In the case of `CCCCO`, the result was inactive.
For `ClC(Cl)Cl`, the “activity change, negative = inhibition” value was 0.617% (inactive).
Still for that read-out and setting: then `CC(C)O`, with -13.5% (inactive).
The same measure, in the same setting: then `CC(C)[C@@H]1CC[C@@H](C)C[C@H]1O`, with -4.91% (inactive).
Still for that read-out and setting: then `CC(C)CCC[C@@H](C)[C@H]1CC[C@H]2[C@@H]3CC=C4C[C@@H](O)CC[C@]4(C)[C@H]3CC[C@]12C`, with -4.55% (inactive); and `CCCCC`, with 10.1% (inactive).
Regarding `OB(O)O`, the result was inactive.
Take `Cc1ncc[nH]1`: the “activity change, negative = inhibition” value was 5.82% (inactive).
Still for that read-out and setting: next, `O=P(O)(O)O`: -4.14% (inactive); `CCCCCCCCCCCCCCCCCC(=O)OC[C@@H](O)[C@H]1OC[C@H](O)[C@H]1O`: -0.409% (inactive).

The target of the next assay is Glucocorticoid receptor (Homo sapiens) (UniProt P04150). In words: qHTS assay for small molecule antagonists of glucocorticoid receptor signaling (AID 588533; active = well fitted inhibition curve with a large enough effect in the signal ratio, with a control signal flat, not every such curve was filed as active; the % refers to the signal ratio;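 note: cells stimulated with 2 nM dexamethasone as agonist; % is set by controls: 0 for no effect and ±100 for the full control effect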). The conditions noted are these: HeLa MMTV-bla, GRE beta-lactamase ratio, antagonist mode, 18 h; series mostly up to 76.8 µM; activity change, negative = inhibition: at the top concentration. The method, boiled down: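 Antagonist-mode qHTS: compound titrations added to GRE-bla HeLa cells, then dexamethasone 2 nM final; 18 h, 37 C. CCF4 FRET fluorescence normalized to dexamethasone and DMSO; IC50 from Hill fit.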
Chain of Glucocorticoid receptor (Homo sapiens) (P04150 whole entry, looked up): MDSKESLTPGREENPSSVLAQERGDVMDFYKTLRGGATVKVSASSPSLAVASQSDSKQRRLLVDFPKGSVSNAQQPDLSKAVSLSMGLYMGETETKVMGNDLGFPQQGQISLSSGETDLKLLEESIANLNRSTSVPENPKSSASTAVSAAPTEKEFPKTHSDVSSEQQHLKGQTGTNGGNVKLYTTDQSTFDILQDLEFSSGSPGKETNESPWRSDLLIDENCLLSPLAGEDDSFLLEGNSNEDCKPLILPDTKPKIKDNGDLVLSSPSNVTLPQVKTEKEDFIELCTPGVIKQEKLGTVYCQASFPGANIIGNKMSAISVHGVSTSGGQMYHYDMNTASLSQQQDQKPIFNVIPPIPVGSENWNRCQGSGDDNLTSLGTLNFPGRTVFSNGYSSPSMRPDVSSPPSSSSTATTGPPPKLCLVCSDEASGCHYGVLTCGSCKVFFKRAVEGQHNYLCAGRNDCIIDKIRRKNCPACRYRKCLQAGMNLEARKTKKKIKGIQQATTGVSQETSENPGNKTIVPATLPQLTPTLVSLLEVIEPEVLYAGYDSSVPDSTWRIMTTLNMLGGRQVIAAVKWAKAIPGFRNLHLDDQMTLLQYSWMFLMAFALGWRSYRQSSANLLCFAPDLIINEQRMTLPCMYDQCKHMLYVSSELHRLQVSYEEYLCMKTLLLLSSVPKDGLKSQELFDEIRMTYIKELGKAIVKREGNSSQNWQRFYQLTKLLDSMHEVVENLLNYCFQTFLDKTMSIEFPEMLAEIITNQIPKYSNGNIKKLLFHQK
Background: In qHTS, concentration-response curves come from the screen itself.
Consider `N[C@@H](Cc1cc(I)c(Oc2ccc(O)c(I)c2)c(I)c1)C(=O)O`, for which the “activity change, negative = inhibition” value is -9.45% (inactive).
The same measure, in the same setting: next, `CCOC(C)OCC`: 10.2% (inactive).
As to `C=C(C)C1CC=C(C)CC1` (centres undefined), the Potency result is “inactive”.
For `CC1=CC(=O)NS(=O)(=O)O1`, the “activity change, negative = inhibition” value was 2.98% (inactive).
Same read-out and setting: next, `C=CC(C)(O)CC/C=C(\C)CCC=C(C)C` (centres undefined): 5.43% (inactive).
On the same count and under the same terms, next, `Cc1ccc(S(=O)(=O)O)cc1C`: 5.66% (inactive).
Regarding `C[C@H](CCC(=O)O)[C@H]1CC[C@H]2[C@@H]3[C@H](O)C[C@@H]4C[C@H](O)CC[C@]4(C)[C@H]3C[C@H](O)[C@]12C`, the “activity change, negative = inhibition” value was -0.385% (inactive).
Still for that read-out and setting: next, `CO[C@@H]1[C@H](OC(=O)/C=C/C=C/C=C/C=C/C(=O)O)CC[C@]2(CO2)[C@H]1[C@@]1(C)O[C@@H]1CC=C(C)C`: -26.7% (inactive); `CO/N=C(/C(=O)N[C@@H]1C(=O)N2C(C(=O)O)=C(COC(N)=O)CS[C@H]12)c1ccco1`: 12.2% (inactive); `ClC(Cl)Cl`: 3.52% (inactive).
The same measure, in the same setting: next, `[O-][N+](=Nc1ccccc1)c1ccccc1`: 0.974% (inactive); `CCCCC`: 23.6% (inactive).
For `OB(O)O`, the Potency result was “inactive”.
Take `OC[C@H]1O[C@@H]2O[C@H]3[C@H](O)[C@@H](O)[C@@H](O[C@H]4[C@H](O)[C@@H](O)[C@@H](O[C@H]5[C@H](O)[C@@H](O)[C@@H](O[C@H]6[C@H](O)[C@@H](O)[C@@H](O[C@H]7[C@H](O)[C@@H](O)[C@@H](O[C@H]1[C@H](O)[C@H]2O)O[C@@H]7CO)O[C@@H]6CO)O[C@@H]5CO)O[C@@H]4CO)O[C@@H]3CO`: the “activity change, negative = inhibition” value was 9.38% (inactive).
On the same count and under the same terms, then `O=C(OCc1ccccc1)c1ccc(O)cc1`, with -2.76% (inactive); and `CC(C)CCCCCCc1ccc(O)cc1`, with 7.58% (inactive); and `Cc1ncc[nH]1`, with -16.1% (inactive).
On the same count and under the same terms, then `O=P(O)(O)O`, with -2.02% (inactive).
As to `CC1=CCC2CC1C2(C)C` (centres undefined), the “activity change, negative = inhibition” value is 15.7% (inactive).
The same measure, in the same setting: next, `O=c1n(CC2CO2)c(=O)n(CC2CO2)c(=O)n1CC1CO1` (centres undefined): -8.93% (inactive); `CCCCCCCCCCCCCCCCCC(=O)OC[C@@H](O)[C@H]1OC[C@H](O)[C@H]1O`: -2.77% (inactive).
Same read-out and setting: then `Nc1ccc(N=Nc2ccccc2)c(N)n1`, with -23.4% (inactive); and `Cc1ccc(S(=O)(=O)NCl)cc1`, with 3.03% (inactive).

System in another assay: not listed separately
In words: qHTS assay for small molecule antagonists of peroxisome proliferator-activated receptor delta signaling (AID 588535).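 Note: cells co-treated with a PPAR-delta agonist as stimulator during compound exposure.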 The conditions noted are these: HEK293T PPARd-UAS-bla, beta-lactamase FRET ratio, 18 h; 460 nm channel. The method, boiled down: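 Beta-lactamase reporter read-out (405 nm excitation, 460/530 nm emission) after CCF4 loading for 2 hrs at RT. HEK293T PPAR-delta-UAS-bla cells, 2% charcoal/dextran FBS, compounds for 18 hrs at 37 C. Hill fit gave IC50 and efficacy.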
`OC[C@H]1O[C@@](CO)(O[C@H]2O[C@H](CO)[C@@H](O)[C@H](O)[C@H]2O)[C@@H](O)[C@@H]1O`: the max response is -16.8%.
Take `N[C@@H](Cc1cc(I)c(Oc2ccc(O)c(I)c2)c(I)c1)C(=O)O`: the max response worked out at 53.8%.
On to `OCl`, for which the max response was -10.3%.
With `C[Si](C)(C)O[Si](C)(C)C`, the max response worked out at 8.43%.
With `COC(=O)c1ccccc1O`, the max response is -8.84% and 15.6%.
In the case of `CC1=CC(=O)NS(=O)(=O)O1`, the max response is 2.47% and 22.8%.
Consider `CN(CCO)CC(O)Cn1cnc2c1c(=O)n(C)c(=O)n2C` (centres undefined) (tested in a mixture with another compound), for which the max response was 15.9%.
Still for that read-out and setting: next, `NCCN`: 42.1%; `C=CC(C)(O)CC/C=C(\C)CCC=C(C)C` (centres undefined): 18.5%; `CO`: -4.23%.
On the same count and under the same terms, next, `C/C=C/C=C/C(=O)O`: 0.118%.
For `CCCCO`, the max response was 1.82%.
For `Cc1ccc(S(=O)(=O)O)cc1C`, the max response is -12.1%.
Same read-out and setting: then `CO[C@@H]1[C@H](OC(=O)/C=C/C=C/C=C/C=C/C(=O)O)CC[C@]2(CO2)[C@H]1[C@@]1(C)O[C@@H]1CC=C(C)C`, with 39.3%; and `CC(C)O`, with 15.2%.
The same measure, in the same setting: next, `Oc1cccc(O)c1O`: -13.9%.
The same measure, in the same setting: then `CC(C)[C@@H]1CC[C@@H](C)C[C@H]1O`, with -3.98%; and `[O-][N+](=Nc1ccccc1)c1ccccc1`, with 22.2%.
Regarding `CCCCC`, the max response is 25%.
Same read-out and setting: next, `OB(O)O`: 1.13%; `CC(C)CCCCCCc1ccc(O)cc1`: -43.1%.
Still for that read-out and setting: next, `Cc1ncc[nH]1`: 34.3%; `CC1=CCC2CC1C2(C)C` (centres undefined): -1.04%.
Still for that read-out and setting: next, `CCCCCCCCCCCCCCCCCC(=O)OC[C@@H](O)[C@H]1OC[C@H](O)[C@H]1O`: 30.1%.
As for `Nc1ccc(N=Nc2ccccc2)c(N)n1`, the max response was -2.71% and -25%.
On the same count and under the same terms, then `Nc1nccs1`, with -9.51%; and `Cc1ccc(S(=O)(=O)NCl)cc1`, with -27%.
